# Test results from PubChem BioAssay.
# The other results are listed elsewhere or left out. Active and inactive are the calls of the source. Cut-off read from the data, not from the text of the source, unless noted: active = inhibition above about 40%; inactive = the rest.
# Tests used:
# [1] = NF-kB reporter suppression in CF airway cells – cell-based, GFP fluorescence, single concentration, confirmation (AID 602472); conditions: KKLEB CF airway cells, PAF-induced NF-kB-GFP fluorescence, overnight; at 5 µM; stronger effect = higher value;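 note: stimulus PAF is a Pseudomonas aeruginosa filtrate and not platelet activating factor; plate controls were DMSO wells with stimulus for no effect and unstimulated DMSO wells for full effect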
# [2] = NFkB reporter suppression in cystic fibrosis bronchial cells – cell-based, uHTS hits, panel, cytotoxicity readout, dose response (AID 624344); conditions: CF bronchial epithelial cells, PAF-induced NFkB reporter inhibition, with PAF, run 1; at 79 µM (top of the series) unless noted
# [3] = as above; conditions: CF bronchial epithelial cells, PAF-induced NFkB reporter inhibition, with PAF, run 2; at 79 µM (top of the series) unless noted
# [4] = HIF-2a driven luciferase blockers, single dose – luminescence, 786-0 RCC cells, confirmation (AID 651580;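 active = mean inhibition across four replicates of at least 40 percent at the single tested concentration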); conditions: HIF-2a luciferase reporter luminescence, overnight, at 18.8 µM, stronger effect = higher value
# [5] = HIF-1a luciferase reporter signal reduction – MiaPaCa-2 cells, single concentration, counter-screen for HIF-2a inhibitor project, confirmation (AID 651589;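 active = mean inhibition of the reporter signal across four replicates at the single tested dose of 50% or more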); conditions: MiaPaCa-2 HIF-1a luciferase reporter, desferoxamine, overnight; at 18.8 µM; stronger effect = higher value
# PEG-3 [6] = biological target: PEG-3 (UniProt Q6IN02); experiment: inhibition of PEG-3 promoter-driven reporter – cell-based, HeLa, luciferase, CREF/GAPDH counter-screen panel, dose response (AID 624167); conditions: CREF/GAPDH counter-screens; HeLa PEG-Prom luciferase reporter, overnight, run 1, dose range 1, at 100 µM (top of the series) unless noted
# PEG-3 [7] = biological target: PEG-3 (UniProt Q6IN02); experiment: as above; conditions: CREF/GAPDH counter-screens; HeLa PEG-Prom luciferase reporter, overnight, run 2, dose range 1, at 100 µM (top of the series) unless noted
# Chain of PEG-3 (Q6IN02 whole entry, looked up): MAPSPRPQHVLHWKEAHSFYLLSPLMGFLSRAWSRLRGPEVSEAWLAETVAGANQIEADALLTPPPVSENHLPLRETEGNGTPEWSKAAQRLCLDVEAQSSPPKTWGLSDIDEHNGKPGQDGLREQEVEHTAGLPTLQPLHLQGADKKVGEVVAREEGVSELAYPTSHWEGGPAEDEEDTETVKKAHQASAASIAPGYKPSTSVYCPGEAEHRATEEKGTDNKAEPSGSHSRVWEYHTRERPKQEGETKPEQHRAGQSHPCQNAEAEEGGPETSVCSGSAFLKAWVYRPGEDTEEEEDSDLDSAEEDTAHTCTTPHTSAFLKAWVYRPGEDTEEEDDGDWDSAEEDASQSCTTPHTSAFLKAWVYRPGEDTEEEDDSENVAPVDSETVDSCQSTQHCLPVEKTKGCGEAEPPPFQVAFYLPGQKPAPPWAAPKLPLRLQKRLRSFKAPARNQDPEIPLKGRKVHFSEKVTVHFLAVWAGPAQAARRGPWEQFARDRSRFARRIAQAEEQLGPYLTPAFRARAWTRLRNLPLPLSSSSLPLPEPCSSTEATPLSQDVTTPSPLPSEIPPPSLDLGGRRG
compound,measurement,setting,value
COc1ccc(NC(=S)SC)cc1OC,inhibition,[1],39.3% (inactive)
COc1ccc(CNc2ncnc3ccccc23)cc1,inhibition,[1],47.6% (active)
same,inhibition,[2],112%
same,inhibition,[3],87%
Cc1cc2nc(-c3ccco3)c(Cc3cccc(F)c3)n2c(C)c1Br,inhibition,[1],-41.6% (inactive)
CCc1ccc(N(CC)c2ncnc3nc[nH]c23)cc1,inhibition,[1],62.6% (active)
same,inhibition,[2],101%
same,inhibition,[3],99.3%
Cc1c(C)c2ccc(OCC(=O)N3CCN(c4cccc(Cl)c4)CC3)cc2oc1=O,inhibition,[1],10.3% (inactive)
C#CCN(C[C@@H]1[C@@H](OC(=O)NC2CC2)[C@@H](OC(=O)NC2CC2)Cn2c(=O)ccc(=O)n21)S(=O)(=O)c1ccc(C)cc1,inhibition,[1],61.6% (active)
same,inhibition,[2],102%
same,inhibition,[3],111%
COc1cccc2sc(N(CCCN(C)C)C(=O)CCS(=O)(=O)c3ccccc3)nc12,inhibition,[1],102% (active)
same,inhibition,[2],88.9%
same,inhibition,[3],86.9%
COc1ccc(NC(=O)c2sc3nc(C)nc(N4CCN(c5ccccn5)CC4)c3c2C)c(OC)c1,inhibition,[1],38.6% (inactive)
CC1(C)O[C@@H]2CC3C4C[C@H](F)C5=CC(=O)C=CC5(C)C4C(O)CC3(C)[C@]2(C(=O)CO)O1 (some centres undefined),inhibition,[1],27.4% (inactive)
Cc1cccc2sc(N(CCCN(C)C)C(=O)CCS(=O)(=O)c3ccccc3)nc12,inhibition,[1],84.3% (active)
same,inhibition,[4],22.5% (inactive)
same,inhibition,[5],98.9% (active)
same,inhibition,[2],98.4%
same,inhibition,[3],102%
COC(=O)c1ccc(NC(=O)c2ccccc2NS(=O)(=O)c2ccccc2)cc1,inhibition,[1],69.8% (active)
same,inhibition,[2],118%
same,inhibition,[3],105%
CNCC[C@@H](Oc1ccc(C(F)(F)F)cc1)c1ccccc1,inhibition,PEG-3 [6],98.7%
same,inhibition,PEG-3 [7],100%
COC(=O)c1cn(NC(=O)c2cc([N+](=O)[O-])ccc2F)c(=O)c2ccccc12,inhibition,PEG-3 [6],95.3%
same,inhibition,PEG-3 [7],94%
O=C(CN1CCN(Cc2ccccc2Cl)CC1)N=Nc1c(O)[nH]c2ccccc12,inhibition,PEG-3 [6],94.2%
same,inhibition,PEG-3 [7],90.4%
Cc1nc2c(OCc3ccc(OC(F)F)cc3)cccn2c1N(C)C(=O)CCC1CCCC1,inhibition,PEG-3 [6],95.4%
same,inhibition,PEG-3 [7],99.7%
O=[N+]([O-])c1cc(Cl)cc(/C=N\Nc2ccccn2)c1O,inhibition,PEG-3 [6],28.9%
same,inhibition,PEG-3 [7],40.5%
COc1ccc(-n2cc(CNC3CCN(C)CC3)c(-c3cccc(F)c3)n2)cc1,inhibition,PEG-3 [6],100%
same,inhibition,PEG-3 [7],101%
COc1ccc(C)cc1Nc1n[n+](-c2ccccc2)c(-c2ccc(N(C)C)cc2)s1,inhibition,PEG-3 [6],97.2%
same,inhibition,PEG-3 [7],100%
CCCCCCCn1c(=N)n(CC(O)c2ccco2)c2ccccc21 (centres undefined),inhibition,PEG-3 [6],101%
same,inhibition,PEG-3 [7],99.1%
CN(C)CCNc1ncnc2c1sc1nc(N3CCCC3)c3c(c12)CC(C)(C)OC3,inhibition,PEG-3 [6],99.7%
same,inhibition,PEG-3 [7],102%
COc1ccc(-c2nc(NC(=O)c3n[nH]c(=O)c4ccccc34)sc2C)cc1,inhibition,PEG-3 [6],14%
same,inhibition,PEG-3 [7],30.7%
CC(=O)c1cccc(NC(=O)c2cccc3c(-c4cccnc4)coc23)c1,inhibition,PEG-3 [6],36.4%
same,inhibition,PEG-3 [7],47%
COC(=O)c1cc(=O)n(Cc2ccco2)c(=Nc2ccc(F)cc2)s1,inhibition,PEG-3 [6],102%
same,inhibition,PEG-3 [7],102%
O=C(/C=C/c1cc(Br)ccc1O)c1ccco1,inhibition,PEG-3 [6],102%
same,inhibition,PEG-3 [7],101%
CCc1ccc(O)c(CNCCNCc2cc(CC)ccc2O)c1,inhibition,PEG-3 [6],102%
same,inhibition,PEG-3 [7],101%
CC(C)(C)c1ccc(OCCCNCc2ccccc2)cc1,inhibition,PEG-3 [6],99.8%
same,inhibition,PEG-3 [7],98%
COc1ccc(NC(=O)N(C)[C@H]2C[C@H]3c4[nH]c5ccc(-c6cccc(C)c6)cc5c4CCN3C[C@H]2[C@H](C)O)cc1,inhibition,PEG-3 [6],98.4%
same,inhibition,PEG-3 [7],97.1%
N=c1n(CCN2CCCC2)c2ccccc2n1CC(O)c1ccc(Cl)c(Cl)c1 (centres undefined),inhibition,PEG-3 [6],99.3%
same,inhibition,PEG-3 [7],101%
CCN(CC)CCn1c2ccccc2c2cnc(N)c(C#N)c21,inhibition,PEG-3 [6],101%
same,inhibition,PEG-3 [7],102%
C/C(=N\N=C(N)N)c1ccc(Cl)c(Cl)c1,inhibition,PEG-3 [6],102%
same,inhibition,PEG-3 [7],101%
Cc1c(C(=O)N2CCN(c3ccc(F)cc3)CC2)sc2ncnc(N3CCN(c4ccccn4)CC3)c12,inhibition,PEG-3 [6],67.2%
same,inhibition,PEG-3 [7],77.6%
Cc1ccccc1NC(=O)C(=Cc1ccc(C(=O)O)cc1)C(=O)Nc1ccccc1C,inhibition,PEG-3 [6],90.3%
same,inhibition,PEG-3 [7],101%
c1ccc(CN=C(NCc2ccccc2)NCc2ccccc2)cc1,inhibition,PEG-3 [6],99.7%
same,inhibition,PEG-3 [7],102%
CSc1ccc(CN(C)C(=O)C(Cc2ccccc2)NC(=O)c2ccccc2)cc1 (centres undefined),inhibition,PEG-3 [6],101%
same,inhibition,PEG-3 [7],96.7%
CC(C)NC(=O)NC(=O)COC(=O)c1c2c(nc3ccccc13)CCC2,inhibition,PEG-3 [6],101%
same,inhibition,PEG-3 [7],93.6%
CN(C)CC1CCC/C(=C\c2ccc(OC(=O)/C=C/c3ccccc3)cc2)C1=O (centres undefined),inhibition,PEG-3 [6],97.5%
same,inhibition,PEG-3 [7],102%
CC(C)(C)c1ccc(CN2N=Nc3ccccc3S2(=O)=O)cc1,inhibition,PEG-3 [6],98.8%
same,inhibition,PEG-3 [7],100%
CC(=O)Nc1cccc(-c2cc(NC=O)c3ncc(-c4ccc(C(C)=O)cc4)n3c2)c1,inhibition,PEG-3 [6],12.8%
same,inhibition,PEG-3 [7],31.9%
CC1(C)CC(NC(=O)c2cccc(S(=O)(=O)N(Cc3ccccc3)c3ccccc3)c2)CC(C)(C)N1,inhibition,PEG-3 [6],101%
same,inhibition,PEG-3 [7],102%
CCOC(=O)c1c(NC(C)=O)sc2c(OCC(O)CN(CC)CC)c(Br)ccc12 (centres undefined),inhibition,PEG-3 [6],102%
same,inhibition,PEG-3 [7],98.6%
CC(=O)OCCNc1cc(SCc2ccco2)c2nonc2c1[N+](=O)[O-],inhibition,PEG-3 [6],100%
same,inhibition,PEG-3 [7],98.1%
COC(=O)C1=C(C(=O)OC)C(C(=O)OC)C(C(=O)OC)C(C(=O)OC)(C(=O)OC)C(C(=O)OC)=C1C(=O)OC (centres undefined),inhibition,PEG-3 [6],99%
same,inhibition,PEG-3 [7],101%
Cc1c(CCOC(=O)C23CC4CC(CC(C)(C4)C2)C3)sc[n+]1CC(=O)c1ccccc1,inhibition,PEG-3 [6],99.3%
same,inhibition,PEG-3 [7],97.8%
